Bioassay records: PubChem BioAssay, National Center for Advancing Translational Sciences (NCATS)
ATXN2 expr inh: ATXN2 expression inhibition; HEK-293 ATXN2-luciferase reporter, luminescence, 24 h; Potency, µM (top dose mostly 57 µM), inactives show top-dose activity change, negative = inhibition, usual class: inhibitors; 360,000 tested, 0.72% active; AID 1745845; note: % is set by controls: 0 for no effect and ±100 for the full control effect; nearly all actives have a fitted effect of over 55% in size
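ATXN2-luciferase reporter cells (luciferase flanked by upstream and downstream ATXN2 gene portions) were treated 24 h at 37 °C with compounds at up to 57 uM. SteadyGlo luminescence gave expression; GF-AFC fluorescence gave viability.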
S2 tox: reduces viability in counter-screen for ATXN expression inhibitors; AID 651635; Potency, µM (doses to about 56.7 µM), hits mostly cytotoxic; 400,000 tested, 0.49% active; S2 cells (HEK-293 line with an ATXN2-luciferase reporter) viability, CellTiter-Fluor protease fluorescence, 24 h; note: nearly all actives have a fitted effect of over 40% in size
Anesthetic bind: binds horse apoferritin like a general anesthetic. 350,000 tested, 0.074% active. apoferritin/1-aminoanthracene competitive binding, fluorescence. Potency, µM (highest dose often 77.5 µM), inactives show at the highest dose activity change, negative = displacement, usual class: inhibitors. P02791; note: % is set by controls: 0 for no effect and ±100 for the full control effect; nearly all actives have a fitted effect of over 20% in size
Target sequence (P02791 2-175 limits assumed): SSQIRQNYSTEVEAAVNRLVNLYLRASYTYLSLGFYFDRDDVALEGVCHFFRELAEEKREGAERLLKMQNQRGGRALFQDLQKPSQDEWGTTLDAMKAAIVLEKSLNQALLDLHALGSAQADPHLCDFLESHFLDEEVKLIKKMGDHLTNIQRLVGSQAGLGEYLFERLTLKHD
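Probe: 1-aminoanthracene (50% saturated, PBS). Protein: horse-spleen apoferritin, 10 uM. Incubation: 10 min, room temperature. Detection: 380 nm excitation, 535 nm emission. Analysis: normalized response, four-parameter Hill.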
TGFb SMAD3 inh: TGF-b pathway inhibition; HepG2 CAGA-GFP TGF-b/SMAD3 reporter, GFP fluorescence, 18 h; TGF-beta stimulated, 500 pg/mL final; Potency, µM (series often up to 46.1 µM), without a hit: top-dose activity, negative = inhibition, hits mostly inhibitors; 410,000 tested, 1.2% active; AID 588855; note: % is set by controls: 0 for no effect and ±100 for the full control effect; nearly all actives have a fitted effect of over 65% in size
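Inhibition was scored as loss of TGF-beta-induced (500 pg/mL final, 18 hours, 37 degrees C) GFP in HEPG2 cells carrying a CAGA-GFP reporter, in DMEM with 1% FBS. Well GFP was summed per cell; Activity was normalised to unstimulated and stimulated DMSO wells, then concentration-response fitting.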
HepG2 tox: counter-screen for TGF-b inhibitors: cytotoxicity in HepG2 cells. HepG2 CAGA-GFP viability, ATP luminescence, 18 h. Potency, µM (titrated, usually from 46.1 µM), for inactives: top-dose activity change, negative = cytotoxicity, actives largely listed as cytotoxic. 410,000 tested, 0.76% active. AID 588856
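HepG2 CAGA-GFP cells (1000/well, DMEM with 1% FBS) received compound, then TGF-beta at 500 pg/mL final, and were incubated 18 hours at 37 degrees C. Viability was read by CellTiter-Glo luminescence. Media-only wells were set as complete cell-killing and DMSO as no toxicity.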
The depositor's hits bear a star; i = inactive; ? = inconclusive; nt = not tested or not shown; ! = not confirmed by another sample; [ ] = remark or other dose. This is a sample that favours compounds with a hit; in the whole collection about 2.4% have one here. Calls come from the whole dose curve; as a rule, active = well fitted curve in the direction sought with a large enough effect; inconclusive = small, poorly fitted or top-dose-only effect, or another doubt; inactive = no such curve, though single readings can be large; an effect the other way counts as inactive or inconclusive. Potency is the fitted concentration of half-maximal effect.

SMILES | ATXN2 expr inh | S2 tox | Anesthetic bind | TGFb SMAD3 inh | HepG2 tox
Cc1c(Cl)cccc1NC(=O)Cn1cc(C(=O)C2CCCCC2)c2ccccc21 | nt | nt | -4% | ? | -45%
NC(=S)NN=C1CSSC1 | nt | i | nt | 10µM* | 11µM*
O=C(COC(=O)CNC(=O)c1ccco1)Nc1ncc(Cl)cc1Cl | 4% | i | nt | 4% | 4%
COc1cc2c(NC3CCN(C)CC3)nc(N3CCCCC3)nc2cc1OCCCN(C)C | nt | nt | nt | 10µM* | -78%
COc1ccc(S(=O)(=O)N2CCCCC2)cc1NC(=O)c1ccc([N+](=O)[O-])o1 | 3% | i | -10% | -10% | 0%
O=[N+]([O-])c1cc(Cl)cc2c1nc(NCCO)c1ccccc12 | -38% | i | -7% | ? | -30%
COc1ccc(C)cc1Nc1n[n+](-c2ccccc2)c(-c2cc(OC)c(OC)cc2Br)s1 | ? | 22µM* | -20% | ? | -22%
CC(=O)/C=C/C=C1/C2CCC(C2)C1(C)C (stereo not given) | -5% | i | nt | nt | nt
COc1cc(NC(=O)Cn2ncc(Cl)c(Cl)c2=O)c(C)cc1[N+](=O)[O-] | 27µM* | 17µM* | -1% | ? | -26%
COc1cc(OC)nc(C(NC(=O)C2CCN(Cc3c[nH]c4ccccc34)CC2)c2ccc(Cl)cc2)n1 (stereo not given) | ? | nt | nt | ? | 10µM*
COc1ccc(NC(=O)CCCS(=O)(=O)c2nc(-c3ccc(OC)c(OC)c3)cc(C(F)(F)F)n2)cc1OC | nt | nt | -18% | 2.5µM* | -101%
CC(C)CCn1c(Sc2nc3ccccc3o2)nc2c1c(=O)[nH]c(=O)n2C | ? | ? | 1% | ? | 9%
O=C(NCc1cccs1)C1Cc2c(-c3ccc(Cl)cc3)ccnc2O1 (stereo not given) | -18% | ? | nt | ? | -12%
COc1cc(=O)n2c(c1C(=O)N(C)Cc1nonc1C)CCN(Cc1cccc3ccccc13)CC2 | nt | i | nt | nt | nt
Cc1ccc2[nH]c3c(c2c1)CCCC3C(N)=O (stereo not given) | -2% | i | 2% | -13% | -5%
O=C1c2cccnc2-c2ncccc21 | -1% | ? | -6% | 16% | -7%
CCOC(=O)[C@@H](C)N(C(=O)OC(C)(C)C)S(=O)(=O)N(Cc1ccccc1)[C@@H](C(=O)OC)C(C)C | nt | nt | nt | ? | -48%
CC(O)(c1cccc(F)c1)c1nc(-c2cccc(C(F)(F)F)c2)cs1 (stereo not given) | ? | ? | nt | ? | 16µM*
CCOc1ccc(NC(=O)c2cn(C)c(=O)c3cc(OC)c(OC)cc23)cc1 | 13% | i | 2% | -1% | 1%
Cc1ccc(C(=O)N/N=C/c2cn(Cc3ccccc3)c3ccccc23)cn1 | nt | i | -20% | 1.6µM* | 0.56µM*
CCOc1ccccc1OCC1CNCCO1 (stereo not given) | 3% | i | nt | nt | nt
Cc1ccc(-n2c(-c3ccc(Br)cc3)c[n+]3c2CCc2ccc4cccnc4c2-3)cc1 | 5µM* | 14µM* | ? | 3.2µM* | 8.9µM*
O=C(O)c1cc(O)c2c(c1)[C@@H]([C@H]1c3cc(C(=O)O)cc(O)c3C(=O)c3c(O[C@@H]4O[C@H](CO)[C@@H](O)[C@H](O)[C@H]4O)cccc31)c1cccc(OC3O[C@H](CO)[C@@H](O)[C@H](O)[C@H]3O)c1C2=O (stereo not given in full) | 0% | ? | nt | 11µM* | -39%
Cc1ccc2nc(/C(C#N)=C\c3ccc(N4CCOCC4)o3)[nH]c2c1 | 60% | i | -15% | 108% | -19%
N#Cc1nc(-c2ccc(COc3ccc(Cl)cc3)o2)oc1N1CCC(C(N)=O)CC1 | 20µM* | ? | -8% | ? | -19%
SMILES | ATXN2 expr inh | S2 tox | Anesthetic bind | TGFb SMAD3 inh | HepG2 tox
CN(C1=C(NC(=O)c2ccc(Cl)cc2)C(=O)c2ccccc2C1=O)c1ccccc1 | ? | ? | -1% | 13µM* | -53%
CCOC(=O)c1cc(C)n(CC2CCC(C(=O)Nc3ccccc3OC)CC2)c1C (stereo not given) | nt | nt | 46% | 11µM* | -22%
CC(C)(C)n1ncc2c(=O)n(Cc3c(F)cc(Cl)cc3F)cnc21 | nt | nt | nt | -15% | -18%
CCCCC(=O)NC(c1ccccc1)c1ccc2cccnc2c1O (stereo not given) | ? | i | 0% | ? | -30%
CC1(C)C(=O)OC(C(=O)c2ccccc2)C2(CCCCC2)C1=O (stereo not given) | 0% | i | -16% | -7% | 1%
O=C(CCCN1C(=O)/C(=C\c2cccc(Br)c2)SC1=S)Nc1cccnc1 | ? | ? | ? | 11µM* | -35%
CC(C(Sc1ccccc1N)c1ccccc1)[N+](=O)[O-] (stereo not given) | ? | 28µM* | ? | ? | -70%
Nc1nc(N)c2c(Oc3ccc(F)cc3)cccc2n1 | nt | nt | nt | 13µM* | -50%
CCCC(=O)N1CCN(c2ccc(NC(=O)c3cc4ccccc4o3)cc2Cl)CC1 | 14µM* | 18µM* | 21% | -12% | -9%
C[C@H](CO)N1C[C@H](C)[C@H](CN(C)C(=O)Nc2ccc(F)cc2)Oc2ccc(NC(=O)NC3CCCCC3)cc2CC1=O | -2% | i | nt | -19% | -13%
Cc1ccc(S(=O)(=O)N2CCCCC2)cc1NC(=O)Cn1ccsc1=N | -16% | i | -9% | 9% | 10%
Cn1c(N=Nc2ccccc2)nc2ccccc21 | 7% | i | ? | -7% | 7.1µM*
CCOc1ccc(NC(=O)c2ccc3c(=O)n4c(nc3c2)CCCCC4)cc1 | -7% | i | 5% | 6% | 8.9µM*!
COc1ccc(C(=O)N2CCC(c3nc4ccccc4s3)CC2)cc1Cl | ? | ? | 14% | 8.9µM* | -31%
CCN(CC)CCOC(=O)c1ccc(NC(=O)c2cc3c(s2)-c2ccccc2OC3)cc1 | ? | i | 133% | 11µM* | 10µM*
COc1ccc(NC(=O)C2CCCN(c3ncnc4onc(C)c34)C2)cc1OC (stereo not given) | -15% | i | -9% | -6% | -12%
O=C1N[C@@H](c2ccccc2)COC(=O)[C@H](Cc2ccc(F)cc2)CC/C=C/C[C@@H]1CC(=O)N(CCO)Cc1ccccc1 | ? | 10µM* | nt | ? | -16%
Cc1ccc2nc(-c3ccc(C)c(NC(=O)COc4ccccc4Cl)c3)oc2c1 | nt | nt | nt | 2% | -22%
CC[C@@H]1O[C@]2(C=C[C@@H]1C)C[C@H]1C[C@H](CC=C(C)[C@@H](O[C@@H]3C[C@H](OC)[C@H](O[C@@H]4C[C@H](OC)[C@H](O)[C@H](C)O4)[C@H](C)O3)[C@@H](C)C=CC=C3CO[C@@H]4[C@@H](O)C(C)=C[C@@H](C(=O)O1)[C@]34O)O2 | nt | 16µM* | 1%[29.3 µM] | nt | nt
O=C(Cn1sc2ccccc2c1=O)Nc1ccc(Cl)cc1 | -20% | ? | nt | 11µM* | -57%
CCCCOc1cc(NCc2ccccc2)c2ncn(C(C)C)c2c1 | -39% | ? | nt | 18µM* | -54%
Oc1c(C(Nc2ccccn2)c2ccccc2)ccc2cccnc12 (stereo not given) | nt | nt | nt | -19% | -31%
COc1ccc(CN2CCCC(n3cc(C(=O)N4CCCCC4)nn3)C2)cc1OC (stereo not given) | nt | i | nt | nt | nt
CCc1ccc(NC(=O)CSC2=Nc3ccccc3C3=NC(CCC(=O)NCc4ccccc4OC)C(=O)N23)cc1 (stereo not given) | nt | nt | -8% | 2% | -14%
CC1=C/C(=N\OS(=O)(=O)c2ccccc2)C(C)=CC1=O | 22µM* | 20µM* | ? | 10µM* | 11µM*
CCOCCCNC(=O)c1c(NC(=O)c2nc(SCC)ncc2Cl)sc2c1CCCC2 | nt | nt | nt | 16% | -2%
